# Source: PubChem
# This is a sample that favours compounds with a hit; in the whole collection about 4.7% have one here.
# ATG4B inh: ATG4B protease inhibitors, primary screen, biochemical, fluorescence, uHTS; Cysteine protease ATG4B (Homo sapiens), Q9Y4P1; 0.51% of 340,000 active; inhibition, % at 8.33 µM; AID 504462, 2011; ATG4B cleavage of LC3-PLA2, NBD-HPC fluorescence, 1 h; in the data active = inhibition above about 40%
# Target sequence (Q9Y4P1 whole entry, looked up): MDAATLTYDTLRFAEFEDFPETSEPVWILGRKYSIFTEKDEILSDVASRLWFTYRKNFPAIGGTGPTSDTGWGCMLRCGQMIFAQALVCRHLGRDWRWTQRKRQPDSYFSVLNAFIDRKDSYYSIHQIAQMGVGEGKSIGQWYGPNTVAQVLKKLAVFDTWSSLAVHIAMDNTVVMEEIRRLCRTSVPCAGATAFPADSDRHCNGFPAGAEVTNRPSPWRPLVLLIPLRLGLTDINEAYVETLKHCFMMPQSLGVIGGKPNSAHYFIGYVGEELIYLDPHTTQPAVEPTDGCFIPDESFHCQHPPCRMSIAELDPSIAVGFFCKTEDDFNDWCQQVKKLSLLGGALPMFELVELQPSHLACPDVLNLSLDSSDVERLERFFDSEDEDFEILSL
# TIM10 inh: growth inhibitors of isogenic TIM10 control yeast, primary screen, counter-screen for tim10-1 yeast inhibitor project, luminescence, uHTS; S. cerevisiae TIM10 strain growth, BacTiter-Glo luminescence, 24 h; inhibition, % at 10 µM; 1.4% of 330,000 active; AID 463195, 2010;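 active = inhibition of 40% or more at the single tested concentration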;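 also: wild-type TIM10 isogenic control strain grown at permissive 25 °C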
# SKKanGAS inh: S. pyogenes SKKanGAS growth inhibitors in kanamycin, primary screen, streptokinase expression inhibitor project, SKKanGAS strain, BacTiter-Glo luminescence | inhibition, % at 7.5 µM | 6 h | AID 1662, 2009 | 1.3% of 300,000 active;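 active = mean replicate score, as percent of positive control median, at least 50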;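 also: strain carries kanamycin resistance gene driven by streptokinase promoter and grows in 40 µg/ml kanamycin; loss of luminescence reflects streptokinase promoter inhibition or plain growth inhibition; 0% = median of DMSO wells and 100% = positive control at its reference dose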
# tim10-1 inh: growth inhibitors of tim10-1 mutant yeast, primary screen, luminescence, uHTS; S. cerevisiae tim10-1 ts strain growth, BacTiter-Glo, 24 h; inhibition, % at 20 µM; 2.2% of 330,000 active; AID 463190, 2010;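 active = inhibition of at least 40%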;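 also: mutant grown at 25 °C; 0% = DMSO wells with yeast and 100% = wells holding no yeast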
# PfHsp90 yeast 2: growth inhibition of PfHsp90-expressing yeast, primary screen, antimalarial PfHsp90 inhibitor project, S. cerevisiae, BacTiter-Glo luminescence, single point, set 2. BacTiter-Glo ATP, 48 h; yeast lacking PDR1 and PDR3 efflux regulators. inhibition, % at 9.4 µM. 0.32% of 310,000 active. AID 504621, 2011;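 active = every replicate shows inhibition above about 80%, whatever the replicate mean, limit read from the data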;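 also: 0% = DMSO neutral controls and 100% = 20 µM radicicol positive controls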
# tim23-1 inh: growth inhibitors of tim23-1 mutant yeast, primary screen, luminescence, uHTS; S. cerevisiae tim23-1 growth, BacTiter-Glo luminescence, 24 h; inhibition, % at 20 µM; 1.3% of 330,000 active;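 active = growth inhibition of the mutant yeast at or above 50%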;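 also: temperature-sensitive mutant grown at 25 °C; plate controls were DMSO-treated mutant yeast for no effect and medium wells lacking yeast for full effect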
# tim10-1 confirm: growth inhibitors of tim10-1 mutant yeast, confirmation, single concentration, luminescence, S. cerevisiae; shares compounds with tim10-1 inh; S. cerevisiae tim10-1 ts strain growth, BacTiter-Glo, 24 h; inhibition, % at 20 µM; 56% of 7,400 active; AID 463213, 2010;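 active = inhibition of yeast growth at or above a set limit in either of two repeat tests at 20 µM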;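 also: tim10-1 mutant grown at permissive 25 °C to find synthetic lethal compounds; 0% = DMSO yeast wells and 100% = medium wells without yeast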
# TIM10 conf: growth inhibitors of wild-type TIM10 yeast, confirmation, counter-screen for tim10-1 synthetic lethality project, single concentration, luminescence, S. cerevisiae; shares compounds with TIM10 inh; S. cerevisiae tim10 strain growth, BacTiter-Glo luminescence, 24 h; inhibition, % at 10 µM; 63% of 4,600 active; AID 463215, 2010;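 active = inhibition of yeast growth at or above a set limit in either of two replicates at 10 µM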;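 also: this counterscreen used the strain with wild-type TIM10; 0% = yeast with DMSO and 100% = medium wells lacking yeast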
# tim23-1 conf: tim23-1 mutant yeast growth inhibitors, confirmation, luminescence, single concentration | inhibition, % at 20 µM | 83% of 4,400 active | AID 463218, 2010 | shares compounds with tim23-1 inh | S. cerevisiae tim23-1 growth, BacTiter-Glo luminescence, 24 h;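 active = inhibition above about 39% in either of two replicate wells at 20 µM, limit read from the data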;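 also: temperature-sensitive tim23-1 mutant grown at 25 °C; 0% = DMSO wells with yeast and 100% = medium wells without yeast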
# Starred values were filed as active, the others as inactive; x = no result shown.
SMILES,ATG4B inh,TIM10 inh,SKKanGAS inh,tim10-1 inh,PfHsp90 yeast 2,tim23-1 inh,tim10-1 confirm,TIM10 conf,tim23-1 conf
Cc1ccc(-c2cc(-c3cccc(F)c3)n[nH]2)c(O)c1,9,48*,52*,58*,6,59*,51*,-5,21
CN1/C(=C/C(=O)C2CCC2)Sc2ccccc21,-1,-20,-4,-12,12,-10,x,x,x
COc1ccccc1C/C(N)=N/OC(=O)c1cccc([N+](=O)[O-])c1C,-5,83*,19,46*,-4,78*,33*,-32,74*
COc1ccc(CN=Cc2c(C(F)(F)F)[nH][nH]c2=O)cc1,9,7,-3,17,-2,9,x,x,x
N/C(Cc1ccc([N+](=O)[O-])cc1)=N\OC(=O)c1ccc2ccccc2c1,-12,90*,-11,54*,15,81*,47*,89*,92*
Nc1nc2sc3c(c2c(=O)s1)CCCC3,-10,44*,0,54*,-93,73*,25,33*,52*
CC(C)(CO)Nc1nc(Nc2ccccc2)nc(Nc2ccccc2)n1,7,13,-1,17,-3,5,x,x,x
Cc1ccnc(Nc2nc(-c3sc(C)nc3C)cs2)c1,8,39,-8,48*,5,82*,25,x,58*
CCCCCOc1cccc(C2C(C(=O)c3cccs3)=C(O)C(=O)N2CCN2CCOCC2)c1 (stereo not given),-1,21,8,14,16,19,x,x,x
COc1cc(/C=C2\CCc3ccccc3C2=O)cc(OC)c1OC,6,39,-3,30,-16,46,x,x,x
COc1ccc(-c2cc(C(=O)N3CCN(c4ncccn4)CC3)c3ccccc3n2)c(OC)c1,-14,59*,8,66*,-16,51*,52*,7,13
CC(=O)CSc1ncnc2sc3c(c12)CCC3,19,9,2,10,8,32,x,x,x
O=C(NCc1ccco1)C1c2ccccc2Oc2ccccc21,3,-11,-4,6,-1,12,x,x,x
NNc1nc(-c2ccccc2Cl)c2cc(Br)ccc2n1,-4,41*,20,49*,-9,57*,37*,30*,43*
O=C(CN1CCCC1)Nc1cc(C(F)(F)F)cc(C(F)(F)F)c1,4,3,-10,-16,-2,-10,x,x,x
CCOc1cc(/C=N/NC(=O)CSc2nnc(C)s2)ccc1OCc1ccccc1Cl,-10,18,-8,8,-20,6,x,x,x
O=C(CSC(=S)N1CCCC1)c1cc(Br)cc(Br)c1O,24,57*,14,58*,x,52*,46*,48*,66*
N#C/C(=C\c1cccc([N+](=O)[O-])c1)c1ccccn1,4,39,14,56*,-44,63*,72*,x,56*
Brc1ccc(C2=CC(c3cccs3)n3ncnc3N2)cc1 (stereo not given),-9,36,5,50*,7,52*,38*,x,54*
O=C(N/N=C/c1ccc(F)cc1)c1cc(-c2ccccn2)nc2ccccc12,-6,-16,x,-9,-4,-5,x,x,x
